Measured values published in PubChem BioAssay AID434970 (Sanford-Burnham Center for Chemical Genomics, 2010).
The whole screen tested about 11,000 compounds, of which about 310 (2.8%) were called active. No stated cut-off is given here; in the data, active means activity change below about -85%; inactive means the rest. What follows is part of a selection rich in actives, with near analogues and random picks from the rest.

Tested on: intestinal alkaline phosphatase [Mus musculus]
Assay: mouse intestinal phosphatase enzyme activation – biochemical, luminescence, single concentration, confirmation (AID 434970)
Settings: purified mouse IAP, CDP-Star luminescence, 30 min, at 10 µM; activation factor: measured here: IAP activation factor, stronger effect = higher value; activity change, negative = activation: stronger effect = lower value

| SMILES | activation factor | activity change, negative = activation |
| --- | --- | --- |
| CCCCNC(=O)C1CCN(C/C(C)=C/c2ccccc2)CC1 | 1.02 | -1.8% (inactive) |
| Cc1ccc(CNC(=S)NC2CCC(C(C)(C)C)CC2)cc1 (centres undefined) | 2 | -99.9% (active) |
| COc1cccc(CNC(=O)c2ccc(NC(=O)C3CCCO3)cc2)c1 (centres undefined) | 0.932 | 6.8% (inactive) |
| CCOC(=O)N1CCN(C(=O)Nc2ccc(Cl)cc2Cl)CC1 | 1.02 | -1.6% (inactive) |
| CC1(C)Cc2c(sc3c2C2=NCCN2C=N3)CO1 | 0.94 | 5.95% (inactive) |
| COC(=O)c1ccc(NC(=O)Nc2ccc(F)c(Cl)c2)cc1 | 1.86 | -86.3% (inactive) |
| Cc1cc(C)nc(-n2nc(C)c3c(C(F)(F)F)cc(=O)[nH]c32)n1 | 1.03 | -2.7% (inactive) |
| CCCCNC(=O)Nc1ccc2c(c1)N(C)C(=O)c1ccccc1S2 | 2.25 | -124% (active) |
| Cc1cccc(NC(=S)NC2CC3CCCC(C2)N3CC(C)C)c1 (centres undefined) | 2.45 | -145% (active) |
| CNC[C@@H]1Oc2ccc(NC(=O)Nc3cccc4ccccc34)cc2C(=O)N([C@@H](C)CO)C[C@@H]1C | 2.43 | -143% (active) |
| COc1cc(C2CC(=O)Oc3ccc(C(C)(C)C)cc32)cc(OC)c1OC (centres undefined) | 1.07 | -6.8% (inactive) |
| CCOC(=O)c1ccc(NC(=O)NC2CCN(CC(=O)NCc3ccc4c(c3)OCO4)CC2)cc1 | 1.61 | -60.6% (inactive) |
| COC(=O)CCN(C(=O)C1C2CC3CC(C2)CC1C3)c1ccccn1 (centres undefined) | 0.948 | 5.2% (inactive) |
| CCC(C)OC(=O)c1cc(C)nc2c(Br)cc(Br)cc12 (centres undefined) | 1.02 | -2% (inactive) |
| Cc1ccccc1C(=O)/C=C1\NC(=O)CS1 | 1.05 | -5.35% (inactive) |
| COC(=O)c1ccc(Nc2cc(C)nc3ncnn23)cc1 | 1.03 | -3.5% (inactive) |
| Cc1cc[n+](CCC(=O)O)c2ccccc12 | 0.901 | 9.85% (inactive) |
| O=C(Nc1ccc(Cl)cc1)Nc1ccc(N2CCOCC2)cc1 | 1.17 | -16.9% (inactive) |
| COc1ccc(Cc2nc3ccc(C(=O)NCc4ncc(C)[nH]4)cc3o2)cc1OC | 0.927 | 7.3% (inactive) |
| Cc1ccc(NC(=O)C2CCCNC2=O)nc1 (centres undefined) | 0.929 | 7.05% (inactive) |
| Cc1ccc(SCc2nc3ccccc3n2CC(=O)Nc2ccc(Cl)cc2)cc1 | 1.85 | -85.5% (active) |
| COCc1ccc(CN2CCC(C(=O)Nc3cccc(-c4cccc(Cl)c4)c3)CC2)o1 | 4.36 | -336% (active) |
| CCOC(=O)N1CCN(S(=O)(=O)c2ccc3c(c2)SCC(=O)N3)CC1 | 1.06 | -6.25% (inactive) |
| O=C(Nc1ccccc1)Nc1csc2ccccc12 | 2.08 | -108% (active) |
| Cc1nc(SCN2C(=O)c3ccccc3C2=O)n[nH]1 | 0.945 | 5.55% (inactive) |
| CCOC(=O)N1CCN(C(=O)Cn2c(C)cc3ccccc3c2=O)CC1 | 1.12 | -11.8% (inactive) |

| SMILES | activation factor | activity change, negative = activation |
| --- | --- | --- |
| S=C(Nc1cccc(Cl)c1)NC1CC2CCCC(C1)N2C1CCCC1 (centres undefined) | 1.44 | -44.3% (inactive) |
| Cc1ccc(NC(=O)C2CC(=O)Nc3nc4ccccc4n32)c(C)c1 (centres undefined) | 2.57 | -157% (active) |
| CC(C)CCNC(=O)NC(=O)CSc1nnc(COc2ccccc2Cl)o1 | 1.04 | -4.3% (inactive) |
| Cc1ccc(N=C2NC(=O)CS2)cc1 | 0.925 | 7.5% (inactive) |
| CCOC(=O)C1=C(C)N(C[C@@H]2CC[C@@H](Cc3ccc(-c4ccccc4)cc3)O2)C(=O)NC1c1ccc(-c2ccccc2)cc1 (some centres undefined) | 1.12 | -12.1% (inactive) |
| Cc1ccc(NC(=O)C(=O)NNC(=O)c2ccccc2C)cc1Cl | 0.889 | 11.1% (inactive) |
| CC(=O)Nc1ccc(Nc2nc(C)nc3c2oc2ccccc23)cc1 | 1.01 | -1.3% (inactive) |
| S=C(NCCCc1ccccc1)Nc1ccccc1Cl | 1.26 | -26.2% (inactive) |
| Cc1cc(=O)n(CCO)c(O)c1C#N | 1.02 | -1.65% (inactive) |
| Cc1noc(C)c1COC(=O)C1COc2ccccc2O1 (centres undefined) | 1.08 | -8.15% (inactive) |
| COC(=O)[C@H]1C2CCC(C(=O)OC)(CC2)[C@H]1C(=O)OC | 0.915 | 8.55% (inactive) |
| COc1cccc(C(=O)NC2CC3CCCC(C2)N3CC(=O)Nc2ccc(N(C)C)cc2)c1 (centres undefined) | 0.99 | 1% (inactive) |
| CCn1nccc1C(=O)Nc1ccc(Cl)c(Cl)c1 | 0.952 | 4.85% (inactive) |
| CCOC(=O)c1ccc(NC(=S)NCCc2ccccc2F)cc1 | 1.3 | -29.6% (inactive) |
| Cc1nn(Cc2c(Cl)cccc2Cl)c(C)c1NC(=O)c1cn(-c2ccccc2)nc1-c1ccccc1 | 1.74 | -73.8% (active) |
| CC[C@]12c3[nH]c4ccc(OC)cc4c3CCN1C(=O)C(CC(=O)NCCC1=CCCCC1)C[C@@H]2C(=O)N1CCN(C(=O)C2CC2)CC1 (some centres undefined) | 1.01 | -1.4% (inactive) |
| CCc1ccc(NC(=O)C2CCN(S(=O)(=O)c3ccc4c(c3)CC(C)N4C(C)=O)CC2)cc1 (centres undefined) | 1.49 | -48.7% (inactive) |
| COc1ccc(C(=O)O)cc1S(=O)(=O)Nc1cccc(C)c1 | 0.988 | 1.25% (inactive) |
| Cc1ccc(C(=O)Nc2nnn(C)n2)cc1 | 1.1 | -10.2% (inactive) |
| CCOC(=O)/C=C(\C)Nc1cc(C)nn1-c1ccccc1 | 1.04 | -4.05% (inactive) |
| COc1cccc(OCC(=O)Nc2ccccc2NC(C)=O)c1 | 1.08 | -8.25% (inactive) |
| CCOC(=O)C1CCN(CCC(=O)Nc2ccccc2Cl)CC1 | 0.996 | 0.35% (inactive) |
| Cc1[nH]ccc(=O)c1OCc1c(Cl)cccc1Cl | 0.957 | 4.3% (inactive) |
| Cc1ccc(C)c(CN2CCC(CNC(=O)Nc3cccc(Cl)c3C)CC2)c1 | 2.47 | -147% (active) |
| C#CCOCCOCCOCCNc1nc(N2CCN(C(=O)CCCCCCCCCCNC(=O)[C@H]([C@@H](C)CC)n3cc(CCCCCN)nn3)CC2)nc(N2CCN(C(=O)CCCCCCCCCCNC(=O)[C@@H]([C@H](C)CC)n3cc(CCCCCN)nn3)CC2)n1 | 6.79 | -579% (active) |
| CCNc1nc(NC(C)(C)C)nc(SC(C(C)=O)C(C)=O)n1 | 1.04 | -4.2% (inactive) |
